Over roughly 39,000 sequences, “fluorescence intensity (a.u.)” has its median near 4,300; the highest 2% begin near 39,000. This is one part of a sample in which the highest values are shown more often than they occur.

The assay deals with T1, OsSMF1 (Oryza sativa, UniProt Q6ZLB0 1-436).
T1 sequence: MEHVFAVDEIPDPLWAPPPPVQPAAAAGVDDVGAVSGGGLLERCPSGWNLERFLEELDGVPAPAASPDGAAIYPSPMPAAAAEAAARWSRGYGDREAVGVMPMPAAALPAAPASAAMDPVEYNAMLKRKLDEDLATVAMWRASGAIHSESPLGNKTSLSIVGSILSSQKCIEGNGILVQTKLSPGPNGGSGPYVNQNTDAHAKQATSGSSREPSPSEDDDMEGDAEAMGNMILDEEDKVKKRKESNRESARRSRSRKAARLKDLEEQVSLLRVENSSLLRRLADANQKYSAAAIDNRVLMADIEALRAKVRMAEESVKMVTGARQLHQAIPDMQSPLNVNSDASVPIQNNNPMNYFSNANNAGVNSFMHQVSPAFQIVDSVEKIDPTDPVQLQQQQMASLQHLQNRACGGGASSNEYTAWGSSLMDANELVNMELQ
Kind of assay: protein-binding microarray (RPBM); PBS, 2% BSA, 51.3 ng/ul salmon testes DNA, 50 uM zinc acetate, 200 nM TF, 25 C, 1 h; high values mean tight binding. Conditions: protein: recombinant; tags: N-terminal polyhistidine and DsRed monomer fusion (pET32a); chain copies: 2; label: CyDye5-dUTP incorporated in the synthesized complementary strand; 3' TTTTT single-stranded linker to array surface; dsDNA, one strand shown. The procedure, abridged: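 The binding signal is fluorescence intensity per feature, in arbitrary units, read on an Axon 4000B scanner. Polyhistidine- and DsRed-tagged transcription factors (N-terminal fusions) from E. coli BL21-CodonPlus were purified on Ni–NTA and applied at 200 nM for 1 h at 25 °C to a double-stranded, BSA-blocked custom Agilent array in buffer with 50 µM zinc acetate.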
Turning to “AGAGGCATGGGAGTCATGTTCAGGGTGATGGGAGATGGAGCGGAGTCACCTAGTGCAG”, the binding signal is 3260 fluorescence intensity (a.u.).

As to “ATAGCCCGTCCTCTTCATGGACCACGGTGTACAGCTTGCTCGGAGTCACCTAGTGCAG”, the binding signal is 3980 fluorescence intensity (a.u.). Turning to “TTAGTTGTTCTTGTTCTCTTGGTTGGGACGTGGAGAGTTGCGGAGTCACCTAGTGCAG”, the binding signal was 3440 fluorescence intensity (a.u.). To “ACATTATCATGTCACGTCGTCGCGTAATCATGGGTACCCACGGAGTCACCTAGTGCAG” belongs 4200 fluorescence intensity (a.u.). Turning to “GCCGACACGTCGCGACGCCGCTTGCCACGCGCCACGCGCGCGGAGTCACCTAGTGCAG”, the binding signal is 6450 fluorescence intensity (a.u.). For “TAAAATTATTATATTTTATAAGAAAGGTAACAAGTAAACACGGAGTCACCTAGTGCAG”, the binding signal is 28600 fluorescence intensity (a.u.). Regarding “GCTAGGTTCAACGTCATGCCTCATGTTGTCTATTGCTGTTCGGAGTCACCTAGTGCAG”, the binding signal was 4070 fluorescence intensity (a.u.).

Regarding “GGGGTTAGTCGCCGGAGGTGTGGCGTGTCGACACGTACGCCGGAGTCACCTAGTGCAG”, the binding signal was 8720 fluorescence intensity (a.u.). As to “TTGTTTCACCGCTTACGCCACGTGCGCCGCTCAGCTGTATCGGAGTCACCTAGTGCAG”, the binding signal is 9840 fluorescence intensity (a.u.). Under “ATCCTCAACTCAATCCCGACGAAATCCCCTTCGATTTGAGCGGAGTCACCTAGTGCAG” stands 3290 fluorescence intensity (a.u.); under “TTAAAACGCATCAAGATTATAAGAGCCAAGAGAAATTGCACGGAGTCACCTAGTGCAG”, 3520 fluorescence intensity (a.u.). Under “AAGAATTAAAGAAGCCTTTATAAGAAGAGAAGGCCAAGCTCGGAGTCACCTAGTGCAG” stands 60800 fluorescence intensity (a.u.); under “GATTAAATGGAAGAGAGAATGAATAATTAAGATTTAAAGACGGAGTCACCTAGTGCAG”, 27400 fluorescence intensity (a.u.); under “TCAAGGACCTCGTCATCCTCTCAGGTAACACACTTTCCCTCGGAGTCACCTAGTGCAG”, 3780 fluorescence intensity (a.u.).

With “ACGCCGCTAGTTCTTTTCTCCAGAGCAATCTGGTCAGTTCCGGAGTCACCTAGTGCAG”, the binding signal was 59900 fluorescence intensity (a.u.). Regarding “TCCTCTTCTCCTCCGCCGCATCAGCAATCTCTCTTTCTACCGGAGTCACCTAGTGCAG”, the binding signal was 4100 fluorescence intensity (a.u.).

“CTTCGCTCTCTTTTCCATTGCAGAGCCCTCACGCTTCCGCCGGAGTCACCTAGTGCAG”: the binding signal is 3570 fluorescence intensity (a.u.). For the sequence “AGAAGAGGTGATGTATAAAACATGTCACGATTTAATATCTCGGAGTCACCTAGTGCAG”, the binding signal is 4070 fluorescence intensity (a.u.). For the sequence “TTATTATGAAAATATATTTAATTATTGATTTGATGAAACTCGGAGTCACCTAGTGCAG”, the binding signal was 21300 fluorescence intensity (a.u.).

“TATAAATTAATATGTAGTATATCACTTCATAAGTTTAAATCGGAGTCACCTAGTGCAG”: the binding signal was 39300 fluorescence intensity (a.u.). For the sequence “GTATATATACACGTATACAAAGTTTATATATGACGTATACCGGAGTCACCTAGTGCAG”, the binding signal was 6040 fluorescence intensity (a.u.). “ATCTTGATATCTGCAACATAAAATGTAACATCAGATTTAACGGAGTCACCTAGTGCAG”: the binding signal was 39500 fluorescence intensity (a.u.). Turning to “ATAACCTAATATAAAGTTCGCTCATATGAAAATTTAAACTCGGAGTCACCTAGTGCAG”, the binding signal is 51600 fluorescence intensity (a.u.). On to “AAATAACAAAATTACAAGTTTAACATAAATATGTAATCACCGGAGTCACCTAGTGCAG”, for which the binding signal is 21200 fluorescence intensity (a.u.).

For the sequence “AATTATCATAAAACAACATATTTAAACCATGGTAACATAACGGAGTCACCTAGTGCAG”, the binding signal is 6200 fluorescence intensity (a.u.). On to “TTAATACGTATGAATATATAAAGTTTATATATGCATGTACCGGAGTCACCTAGTGCAG”, for which the binding signal was 63000 fluorescence intensity (a.u.). For the sequence “GATATGATTATTTATTTCTTTAAATGAAAATCATGTGTAACGGAGTCACCTAGTGCAG”, the binding signal was 32500 fluorescence intensity (a.u.). Take “GTGTTTATATAAGTGTTTGCATATGTACTATGTTTTAATACGGAGTCACCTAGTGCAG”: the binding signal was 3730 fluorescence intensity (a.u.). Take “AAGAAGTACGTCATATATTCAGTTTTATGTATTATTTTATCGGAGTCACCTAGTGCAG”: the binding signal is 3310 fluorescence intensity (a.u.).

For “AACATAATGTTTTAACTTAAACCTTAATAATGAAATTTCTCGGAGTCACCTAGTGCAG”, the binding signal was 3670 fluorescence intensity (a.u.). To “TTCGACACAGTCATACGTGAGTCGGATGGAGTTAGGTCTGCGGAGTCACCTAGTGCAG” belongs 4150 fluorescence intensity (a.u.); to “CTCCTCCCATGCGCCGCCACGTAGGATCGCGCGATCAGATCGGAGTCACCTAGTGCAG”, 10300 fluorescence intensity (a.u.). Turning to “AACACGAAAATGAAAGGGAGGGGCTTTCCTTAGCGATTAACGGAGTCACCTAGTGCAG”, the binding signal was 3830 fluorescence intensity (a.u.). For the sequence “TGTAAACTTTTATGATCATTTAGGAGCTCTGGACAGTAATCGGAGTCACCTAGTGCAG”, the binding signal is 18200 fluorescence intensity (a.u.). On to “ATGCCATTGATTCAATAGTGAATCATCGTTCTTTCTGGATCGGAGTCACCTAGTGCAG”, for which the binding signal is 3550 fluorescence intensity (a.u.). Under “CTATAATTTAAACATGTAAAGTTTACGTGTATATAAATTTCGGAGTCACCTAGTGCAG” stands 3160 fluorescence intensity (a.u.). Regarding “AAATGGATGATAAGTATAATTACTTAGAGCAAGTTTAATACGGAGTCACCTAGTGCAG”, the binding signal is 65500 fluorescence intensity (a.u.). For “TTTATTATTAGTTTACGTTTAATACTTCTAATTAGTATAACGGAGTCACCTAGTGCAG”, the binding signal is 3240 fluorescence intensity (a.u.). As for “AAGTTATACTTAAAGTATTATAAATAATAAAGTAAGTCACCGGAGTCACCTAGTGCAG”, the binding signal is 34100 fluorescence intensity (a.u.). Under “AGGTAATGTATCATAAAACTATAGATTTAACACTAAATTTCGGAGTCACCTAGTGCAG” stands 53000 fluorescence intensity (a.u.); under “GTATCAAAACATATTCAATCATAGATTTAATGAAAACTAACGGAGTCACCTAGTGCAG”, 3360 fluorescence intensity (a.u.). With “TAGCCAGGAGGGAGGTGGCAAAACAGAATGATGGGAGGGACGGAGTCACCTAGTGCAG”, the binding signal is 3220 fluorescence intensity (a.u.).

The values above are taken from article PMC7819943, “Rice protein-binding microarrays: a tool to detect cis-acting elements near promoter regions in rice”.
